The source of these data is PubChem BioAssay AID485299 (Sanford-Burnham Center for Chemical Genomics, 2010).

Structures are written as SMILES. About 630 (63%) of roughly 1,000 compounds were called active.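 How the source made its calls: active means reporter signal at least 30% of the positive control's activation in two or more of four replicate wells; inactive means the rest.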 So high a share suggests a set chosen from earlier hits. A selection follows.

The nature of the experiment: activation of adaptive unfolded protein response – cell-based, CHO-XBP1 luciferase reporter, luminescence, single concentration, confirmation (AID 485299).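 Further: plate controls were DMSO negative control for no effect and tunicamycin 10 µg/mL positive control for full effect.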 As to conditions: CHO-XBP1 IRE1-XBP1 luciferase reporter, at 20 µM, stronger effect = higher value. For orientation: A reporter such as luciferase makes a cellular process visible.
Consider `Cc1nc2cc(NC(=O)CSc3nc4c(C)cccc4cc3C#N)ccc2s1`, for which the activation was 42.3% (active).

On to `Cc1ccc(S(=O)(=O)N(CC(=O)N/N=C/c2ccc(F)cc2)c2cccc3cccnc23)cc1`, for which the activation is 55.3% (active).

Turning to `Cc1ccc(SC(=O)COc2ccc(C)c(C)c2)cc1`, the activation is 19.5% (inactive).

`CN(c1cccc(NC(=O)Nc2ccc(Cl)cc2)c1)S(C)(=O)=O`: the activation is 0.25% (inactive).

Consider `COC(=O)Cc1csc(/N=C/c2c(O)n(-c3cccc(C(F)(F)F)c3)c(=O)c3ccccc23)n1`, for which the activation was 42.5% (active).

In the case of `CC(C)=CCCC1(C)C=Cc2c(ccc3c2[nH]c2cc(O)c(C)cc23)O1` (stereo unspecified), the activation was 35.4% (active).

Consider `CCCc1nc2c(c(=O)c3ccccc3n2C)c(=O)n1C1CCCCCC1`, for which the activation is 61.8% (active).

`C=CC[C@@H](CC(=O)N[C@@H](CO)Cc1ccccc1)C(=O)N[C@H](COC(=O)[C@H](CC=C)CC(=O)OC(C)(C)C)Cc1ccccc1`: the activation was 4.58% (inactive).

Take `O=C(Nc1ccc2nc3n(c(=O)c2c1)CCCCC3)c1ccccc1Cl`: the activation was 44.4% (active).

For `O=C(C[C@H]1C/C=C\C[C@@H](NC(=O)OCC2c3ccccc3-c3ccccc32)C(=O)O[C@@H](c2ccccc2)CNC1=O)N[C@H](CO)Cc1ccccc1`, the activation was 69.3% (active).

With `COc1ccccc1N=Cc1c(O)c2ccccc2oc1=O`, the activation is 113% (active).

For `CSc1nc(-c2ccccc2)nc(C(Cl)Cl)n1`, the activation is 29.4% (inactive).

Consider `CCc1nn(-c2cc(Oc3cccc4ccccc34)nc(-c3ccccc3)n2)c(N)c1C#N`, for which the activation is 138% (active).

In the case of `CN(C)CCCN(C(=O)c1ccc(S(=O)(=O)N2CCCCCC2)cc1)c1nc2ccc(Br)cc2s1`, the activation is 71.3% (active).

`COc1ccc(CNC(=O)/C(C#N)=C/c2cccc(OC)c2OC)cc1`: the activation was 40.4% (active).

As for `CCOC(=O)/C=c1\s/c(=C\c2ccc(C#N)cc2)c(=O)n1CC(=O)Nc1cccc(C)c1C`, the activation is 11.4% (inactive).

For the compound `CCCc1nc2ccccc2c(=O)n1/N=C/c1ccc(O)c(O)c1`, the activation was 36.6% (active).

Take `CCN1C(=O)N[C@@H](c2ccccc2)[C@H](C(C)=O)[C@H]1C`: the activation was -1.6% (inactive).

Take `CCOc1ccc(S(=O)(=O)Nc2cccc(C(=O)NCC3(N4CCCCC4)CCCCC3)c2)cc1`: the activation is 92.9% (active).

As for `CCOC(=O)c1c(NC(=O)CNC2CCCc3ccccc32)sc(C(N)=O)c1C` (stereo unspecified), the activation was 34.3% (active).

With `OCCNc1nc(Nc2ccc(Cl)c(Cl)c2)nc2ccccc12`, the activation was 47.6% (active).

For `CCC1(CC)Cc2ccccc2-c2nc(CCl)[nH]c(=O)c21`, the activation is 14.5% (inactive).

Take `CN(C)C(=O)CCc1ccc2c3c([nH]c2c1)[C@]1(CCc2ccccc2)[C@@H](C(=O)N2CCCCC2)C[C@H](CC(=O)NCCC2=CCCCC2)C(=O)N1CC3`: the activation was 52.1% (active).

As for `Cc1ccc(S/C(=N\S(=O)(=O)c2ccc(Cl)cc2)c2ccccc2)cc1`, the activation is 9.43% (inactive).

For `CCCc1ccc(OCc2ccc(C(=O)N/N=C/c3cccc([N+](=O)[O-])c3)o2)c(OC)c1`, the activation was 2.93% (inactive).

Consider `N#Cc1c(N)nc2c3c(sc(=N)c2c1N)NC(=O)CC3c1ccccc1Cl` (stereo unspecified), for which the activation was 0.75% (inactive).

Regarding `Cc1cc(NC(=O)CSc2nc3cc(Cl)ccc3c(=O)n2Cc2ccco2)no1`, the activation was 55.5% (active).

As to `N#Cc1ccccc1NC(=O)COc1c(Br)cc(Br)c2cccnc12`, the activation was 88.3% (active).

In the case of `O=C(CCCCCn1c(=S)[nH]c2cc3c(cc2c1=O)OCO3)N1CCN(c2ccc(F)cc2)CC1`, the activation is 10.3% (inactive).

Consider `CCOC(=O)C1=C(O)/C(=C/c2ccc(OCC(=O)Nc3ccc(C)cc3)cc2)N=C1C`, for which the activation is -1.95% (inactive).

Turning to `CCc1nc(C)cn1S(=O)(=O)c1cc([N+](=O)[O-])ccc1Cl`, the activation is 55.6% (active).

In the case of `C=CCN(CC=C)S(=O)(=O)c1ccc(C(=O)Nc2nc3c(s2)CCc2ccccc2-3)cc1`, the activation was 90.9% (active).

Consider `CCOc1ccc2nc(Cl)c(C3CC(c4ccccc4)=NN3C(=O)c3cccs3)cc2c1` (stereo unspecified), for which the activation is 19.5% (inactive).

On to `CN1C(=O)/C(=C/c2ccc(C(=O)NC3CCCC3)cc2)Oc2ccccc21`, for which the activation was 32.3% (active).

With `CC(=O)Nc1ccccc1Sc1ccc2c3c(cccc13)C(=O)N(c1ccc(C)cc1)C2=O`, the activation is 79% (active).

For `Cc1ccc(-c2nnc(-c3ccc(NC(=O)c4cccs4)cc3)o2)cc1`, the activation is 213% (active).

`Cc1ccc(Cc2cnc(NC(=O)/C(C#N)=C/c3ccc(-c4cccc([N+](=O)[O-])c4)o3)s2)cc1`: the activation was 217% (active).

Consider `CCCCCC(=O)Nc1ccc(C(=O)N/N=C/c2ccc([N+](=O)[O-])cc2)cc1`, for which the activation is 66.5% (active).

For `N#CCC(=O)N/N=C/c1cn(Cc2ccc3ccccc3c2)c2ccccc12`, the activation was 87.5% (active).

Take `O=C(COC(=O)/C=C/c1cn(-c2ccccc2)nc1-c1cccnc1)Nc1ccc(Cl)cc1Cl`: the activation is 74.4% (active).

For the compound `COc1ccc(Nc2cc(C)nc(-n3nc(C)cc3C)n2)cc1`, the activation is 28.5% (inactive).

Consider `COc1cc(NC(=O)c2cncc(-c3ccc(C#N)cc3)c2)cc(C(=O)Nc2cccc(C(F)(F)F)c2)c1`, for which the activation was 129% (active).

Regarding `O=C(/C=C/c1ccccc1)c1ccccc1O`, the activation was 54.9% (active).

Regarding `Oc1ccc(Br)cc1/C=N/Nc1ccccn1`, the activation was 63.7% (active).

`Cc1cccc(Nc2nc3c(S(=O)(=O)c4ccccc4)nnn3c3ccccc23)c1C`: the activation is 120% (active).

As to `Oc1cccc2ccc(/C=C/c3ccc(Br)s3)nc12`, the activation was 50.4% (active).

Regarding `OC(CNCC1CCCO1)Cn1c2ccc(Br)cc2c2cc(Br)ccc21` (stereo unspecified), the activation was 44% (active).

With `N#CC(=C1SC=CS1)c1nc(-c2ccccc2)cs1`, the activation is 2.43% (inactive).

As for `C=CCNc1nc(N)c([N+](=O)[O-])c(NC2CCCCC2)n1`, the activation was 12.5% (inactive).

Regarding `CCOC(=O)N1CCN(C(=O)c2nn(-c3ccc(C)cc3)c(=O)c3c2c2ccccc2n3C)CC1`, the activation was 7.78% (inactive).

For `CCCCCCCCCCOC(=O)Cn1c(COc2ccc(C)cc2)[n+](C)c2ccccc21`, the activation is 49.2% (active).
